Data as given in ChEMBL document CHEMBL3988442, “University of Dundee, Small-Polar-MMV Screening Library” (2021).

Tests used:
[1] = target: T1, Aspartate--tRNA(Asp/Asn) ligase (Mycobacterium tuberculosis (strain ATCC 25618 / H37Rv)) (UniProt P9WFW3); experiment: Assay for Asp RNA synthetase-1 from Mycobacterium tuberculosis; format: functional; set-up: scale not given: direction of the effect not stated beside the values; conditions: 30 µM; further: in the data most compounds retested in dose-response had high values
T1 sequence (whole entry): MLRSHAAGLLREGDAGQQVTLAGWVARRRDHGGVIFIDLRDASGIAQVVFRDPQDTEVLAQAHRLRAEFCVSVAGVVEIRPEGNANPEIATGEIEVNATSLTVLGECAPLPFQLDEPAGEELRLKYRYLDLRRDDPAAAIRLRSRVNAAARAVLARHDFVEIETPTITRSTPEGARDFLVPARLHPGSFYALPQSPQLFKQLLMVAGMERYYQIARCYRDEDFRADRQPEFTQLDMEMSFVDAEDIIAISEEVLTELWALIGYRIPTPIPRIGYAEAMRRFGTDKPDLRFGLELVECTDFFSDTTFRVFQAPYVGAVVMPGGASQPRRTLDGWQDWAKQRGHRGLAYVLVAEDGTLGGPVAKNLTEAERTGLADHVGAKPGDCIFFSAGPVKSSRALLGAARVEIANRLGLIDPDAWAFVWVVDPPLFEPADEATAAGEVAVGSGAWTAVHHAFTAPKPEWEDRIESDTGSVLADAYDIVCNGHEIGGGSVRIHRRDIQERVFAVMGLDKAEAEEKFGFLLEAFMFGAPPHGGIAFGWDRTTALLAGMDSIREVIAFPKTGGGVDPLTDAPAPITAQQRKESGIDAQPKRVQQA

[2] = target: Shiga toxin 2 (Escherichia coli O157:H7) (UniProt P09385+P09386); experiment: E. coli 0.157:H7 Shiga Toxin SOP - stx2 screening assay; format: functional; set-up: scale not given: direction of the effect not stated beside the values; conditions: 30 µM

SMILES | Percent Effect [1] [%] | Percent Effect [2] [%]
Cc1noc(C)c1-c1cnc(CC2CCN(C(=O)c3cc[nH]n3)C2)cn1 (configuration not stated) | 4.09 | 7.65
COc1ccc(C2OC(COc3ccccc3Br)=NN2C(C)=O)cc1 (configuration not stated) | 0.568 | -36.2
CC(C)n1c(C2CCCN(CCS(C)(=O)=O)C2)nc2ccccc21 (configuration not stated) | 0.943 | 17.6
O=C(CCc1cc(O)no1)N1CCCC(COc2ccc(F)cc2)C1 (configuration not stated) | -2.45 | -19.8
Cc1ccc(N2CC[C@H]3C[C@@H](C(=O)N4CCOCC4)O[C@H]3C2)nn1 | 0.749 | 12.8
COc1ccc2c(c1)OC1(CCN(Cc3ccc(F)cc3)CC1)CC2=O | -5.55 | 17.6
CC(C)OCCN1CCC(N2CCN(C)C2=O)CC1 | 0.182 | -16.8
Cc1csc(N2CCN(C(=O)Cc3ccc(C)s3)CC2)n1 | -4.4 | 12.2
Cc1csc(N2CCN(CC(=O)Nc3c(C)n[nH]c3C)CC2C)n1 (configuration not stated) | 2.07 | 17.4
CS(=O)(=O)CCC(=O)N1CCC2(CCCN(C3CCOCC3)C2=O)C1 (configuration not stated) | 3.37 | -8.62
O=C(NCc1ccccn1)c1nnn(-c2ccc(Br)cc2)n1 | -5.38 | -13.6
Cc1cc(C)c(CNC(=O)NCC2CCCN2C)c(=O)[nH]1 (configuration not stated) | -1.7 | 26.6
COc1ccc(CNC(=O)NC(C)Cn2cccn2)cc1O (configuration not stated) | -1.61 | 17.6
CCn1cc(NC(=O)NCC(O)CN2CCc3ccccc3C2)cn1 (configuration not stated) | 6.51 | -38.6
COc1c(C2CCCN2C(=O)c2c[nH]c3ncccc23)c(C)nn1C (configuration not stated) | -1.25 | -20.6
CC(C)c1cc(N2CCC(N)CC2)n2nccc2n1 | -0.232 | 19.8
Cc1noc(C)c1C(=O)N1CCCC1c1c(C)nn(C)c1Cl (configuration not stated) | -3.2 | -9.41
COc1ccc(C(=O)NCCc2nnc3ccccn23)c(OC)c1 | 3.2 | -5.45
COc1cc(S(=O)(=O)N2CCCc3ccccc32)cc(C(=O)O)c1OC | 7.13 | -8.55
O=C1NCC2(CCCN(Cc3ccccc3F)C2)Oc2ccccc21 (configuration not stated) | -5.17 | -17.2
Cc1nc(CN2CCc3cncnc3C2)oc1C | -1.67 | -14.4
COCCN1CCN(Cc2cccc(C(=O)N(C)C)c2)CC1C (configuration not stated) | 1.34 | -34.7
COc1ccc(CNCC2CC2)cc1F | 2.55 | 28.8

SMILES | Percent Effect [1] [%] | Percent Effect [2] [%]
O=C(c1cccn2ccnc12)N1CCCN(c2cccnn2)CC1 | 2.1 | 22.9
Cc1nn(C)c(C)c1C1CCCN1CCCc1nc2ccccc2o1 (configuration not stated) | 3.71 | 7.57
O=C(N1CCCC1)N1CCO[C@H]2[C@@H](Oc3ccccn3)CC[C@@H]21 | -4.07 | -9.25
Cc1noc([C@@]23CCO[C@@H]2CCN(C(=O)C2CCOCC2)C3)n1 | 0.117 | -4.33
Cc1ccccc1CN1CCC(NCC2CNc3ccnn3C2)CC1 (configuration not stated) | 0.127 | -38.1
Cc1[nH]ncc1C(=O)N1CCCC(n2cncn2)C1 (configuration not stated) | 1.7 | 22.7
COCC(=O)NCc1cc(=O)n2c(n1)CN(CC1CCOC1)CCC2 (configuration not stated) | -4.6 | -5.14
Cn1cc(CN2CC[C@H]3C[C@H](c4nc(C5CC5)cs4)O[C@@H]3C2)cn1 | -0.624 | -28.1
CN(CCCOc1ccc(F)cc1)Cc1nc2c(cnn2C)c(=O)[nH]1 | -4.83 | 26.6
CCC1CN(C(=O)c2ccc(Cl)cc2O)CCN1C(C)C (configuration not stated) | -3.56 | 5.13
Cn1ncc(NCc2cccc(COC(C)(C)C)c2)c(Cl)c1=O | -4.13 | 12
O=C(NCCN1CCOCC1)c1ccc(-n2ccc3ccccc32)s1 | 3.45 | -47.9
Cc1nonc1CC(=O)N1C[C@@H]2CC[C@H](C1)N(Cc1ccccc1)C2=O | 1.39 | 2.88
COc1ncc(NC(=O)Nc2cc(C)ccc2OC)cn1 | 1.65 | -28.6
CNS(=O)(=O)c1ccc(C(=O)N2CCCC2c2cnn(C)c2)o1 (configuration not stated) | -2.58 | -29.3
Cc1nc2c(c(C)c1CC(=O)NCc1cccc(C#N)c1)c(=O)[nH]n2C | 0.634 | 25.4
CNC(=O)C1Cn2ccnc2C2(CCN(Cc3cccnc3)CC2)O1 (configuration not stated) | -0.0764 | 3.87
CN(Cc1cccc(F)c1)C(=O)CN1CCOC(Cn2cccn2)C1 (configuration not stated) | -0.139 | 0.15
CC(C)Cc1cc(NC(=O)c2ccc(=O)[nH]n2)n(C)n1 | -2.97 | -34.7
CCN1CC(C(=O)N(C)Cc2ccon2)CC1=O (configuration not stated) | -0.748 | -14.8
NS(=O)(=O)N1CCc2ccc(NC(=O)Cc3ccc(F)cc3)cc21 | -5.84 | -15
Cc1noc(C)c1C1CCCN1C(=O)CN1CC2(CCNCC2)OC1=O (configuration not stated) | -0.658 | -21
COc1ccc(C2Nc3cc(Cl)ccc3C3=NCCN32)cc1OC (configuration not stated) | -3.07 | -59.6
